# In all, about 52,000 compounds went through this assay and about 4,300 (8.3%) were called active. The entries come from a sample that favours actives as a whole. Values without a mark were called inactive. Rule as the data show it: active = survival mostly below about 52% (no sharp cut-off); inactive = mostly above about 56%.
# System: DeltatarO mutant
# Assay: S. aureus survival, RN4220 and DeltatarO strains – OD600, teichoic acid synthesis inhibitors, primary screen (AID 463173)
# Conditions: S. aureus RN4220 wild type/DeltatarO growth, OD600, 18 h, hits give low values, screened at 18.75 µg/mL (by protocol)
row,SMILES,survival
1,CC1CCC(Nc2nc3c(-c4ccc(Cl)cc4)nnn3c3ccccc23)CC1 (stereo unspecified),8% (active)
2,Cc1ccccc1COC(=O)c1ccc(-c2nnn(Cc3ccccc3F)n2)cc1,54%
3,CCC1CN(C(=O)N2CCC(C(=O)NCCN(CC)CC)CC2)c2cc(C)ccc2O1 (stereo unspecified),94%
4,COc1ccccc1N1CCN(CC(O)COc2ccc(Cl)c(C)c2)CC1 (stereo unspecified),59%
5,COc1ccc(OC)c(NC(=O)CSC2=Nc3ccccc3C3=NC(CCC(=O)NCc4ccco4)C(=O)N23)c1 (stereo unspecified),78%
6,O=C(Nc1ccc2c(c1)oc1ccccc12)c1cccs1,69%
7,N#CCCn1c(=O)n(CCC#N)c(=O)n(CCC#N)c1=O,79%
8,CC1=C(c2ccc(C)c(C)c2)S(=O)(=O)N=C1N1CCC(C(=O)Nc2cccc(F)c2)CC1,79%
9,Cc1ccc(-c2nc3ccccc3[nH]2)cc1NC(=O)C(C)C,70%
10,Cc1c(Cl)cccc1NC(=O)CCn1nc(C)c2c(C)n(-c3ccccc3)nc2c1=O,92%
11,COc1cccc(CC(=O)Nc2ccc3nc(Nc4cccc(C(F)(F)F)c4)cc(C)c3c2)c1,25% (active)
12,COC(=O)C1C(=O)C2=C(CC1C)Nc1ccccc1NC2c1cc(F)ccc1F (stereo unspecified),82%
13,COc1ccc(CN(Cc2ccco2)c2cnc(S(C)(=O)=O)nc2C(=O)Nc2ccc(C)c(C)c2)cc1,44% (active)
14,Cc1cc(F)ccc1NC(=O)Cn1nc(N2CCN(c3ccccc3)CC2)ccc1=O,80%
15,Cc1ccc(C)c(N2CCN(S(=O)(=O)c3c(C)nc4sccn4c3=O)CC2)c1,92%
16,Cc1cccc(OCC(=O)Nc2ccccc2C(=O)OCc2cc(=O)n3ccsc3n2)c1,77%
17,CCc1ccc(CNC(=O)COc2cc(=O)n(CC)c3ccccc23)cc1,55%
18,CCOc1ccccc1CNC(=O)c1cnn(-c2ccc(C)cc2)c1-n1cccc1,37% (active)
19,O=C1NC2(CCCCC2)C(=O)N1c1ccc(Cl)cc1,109%
20,Cc1c(Cl)cccc1NC(=O)Cn1nc(C(F)(F)F)c2c1CCC2,73%
21,O=C(COc1ccc(Cl)cc1)OCc1cc(=O)n2nc(-c3cccs3)sc2n1,-4% (active)
22,COc1ccc(N(C)S(=O)(=O)c2ccc3c(c2)n(C)c(=O)c(=O)n3C)cc1,86%
23,COC(=O)c1ccc(NC(=O)CSc2ccc(-c3sc(-c4ccccc4)nc3C)nn2)cc1,56% (active)

row,SMILES,survival
1,O=C(Nc1ccc(Br)cc1)Nc1nc2c(s1)CCCCCC2,83%
2,CN(C(=O)CSc1nc(-c2ccco2)cc(C(F)(F)F)n1)c1ccccc1,92%
3,Cc1cn(C)c(CC(=O)NCc2ccccc2)c1C(=O)O,85%
4,CN1CCSc2ccc(C(=O)NCc3ccccc3F)cc21,134%
5,Cc1c(Cl)cccc1NC(=O)CCOc1ccccc1,142%
6,Cc1cccc(NCN2C(=O)S/C(=C/c3ccc(N(C)C)cc3)C2=O)c1,73%
7,CCCCc1ccc(C(=O)N/C(=C\c2ccc(C)cc2)C(=O)NC2CCCCC2)cc1,66%
8,Cc1cccc(C)c1NC(=O)CCSCCc1ccccn1,86%
9,Cn1c(=O)c2c(-c3ccc(Br)cc3)n(CCc3ccccc3)cc2n(C)c1=O,89%
10,CCc1ccccc1NC(=O)N1CCC(CN2CCc3ccccc3C2)CC1,76%
11,COc1ccc(CCNC(=O)Cn2c(=O)n(-c3ccccc3)c(=O)c3c(C)c(C)sc32)cc1OC,84% (active)
12,O=C(c1ccc2c(c1)N(Cc1ccccc1F)C(=O)c1ccccc1S2=O)N1CCC(Cc2ccccc2)CC1 (stereo unspecified),77%
13,COCCn1c(COc2cccc(OC)c2)nnc1SCC(=O)NC1CCCC1,82%
14,COc1ccc(-c2nc3ccc(NS(=O)(=O)c4ccc(Cl)cc4)cc3o2)cc1,23% (active)
15,Cc1cc(C)cc(OCCCn2c(-c3ccc(Cl)cc3)nc3ccccc3c2=O)c1,58%
16,CCCCN1CC(c2nc3ccccc3n2CCCCOc2c(C)cccc2C)CC1=O (stereo unspecified),46% (active)
17,CC(CNC(=O)C1CCN(Cc2cc3ccccc3n2Cc2ccccc2)CC1)c1ccccc1 (stereo unspecified),47% (active)
18,CCCCC(CC)CNC(=O)c1ccc(Cn2c(=O)[nH]c3cc(OC)c(OC)cc3c2=O)cc1 (stereo unspecified),72%
19,COc1ccc(OC)c(S(=O)(=O)NCCc2sc(-c3ccc(C)cc3)nc2C)c1,94%
20,CCCCN(CC)Cc1ccc(CNS(=O)(=O)c2cc3c(cc2Cl)NC(=O)CO3)o1,0% (active)
21,Cc1cc(C)c2[nH]c(=O)c(CN(Cc3ccco3)C(=S)NCCCN3CCOCC3)cc2c1,78%
22,CCOc1ccccc1CNC(=O)C1CCN(c2nc3ccccc3nc2C(F)(F)F)CC1,69%
23,Cc1ccccc1NC(=O)CN1CCCC1,70%

row,SMILES,survival
1,Cc1c(Cl)cccc1-n1ncc(C(=O)Nc2ccc3c(c2)OCCO3)c1C1CCN(C(=O)OC(C)(C)C)CC1,102%
2,CCn1c(=O)cc(OCC(=O)Nc2cc(Cl)c(OC)cc2OC)c2ccccc21,69%
3,COc1ccc(NC(=O)c2ccc3c(=O)n4nc(Nc5cc(C)ccc5C)sc4nc3c2)cc1,116%
4,CCOC(=O)C1CCCN(S(=O)(=O)c2ccc(OC)cc2)C1 (stereo unspecified),76%
5,COCCNC(=O)CCCn1c(SCc2ccccc2Cl)nc2c(sc3ccccc32)c1=O,129%
6,COc1ccc(CCn2c(=O)c3cccnc3n(CC(=O)Nc3c(C)cccc3C)c2=O)cc1OC,90%
7,Cc1ccc(-c2noc(CSc3nnc(C)n3-c3ccc(C)cc3)n2)cc1,101%
8,CCc1ccc(CNC(=O)c2ccc(Cn3c(=O)c4cccn4c4cccnc43)cc2)cc1,67%
9,CCOc1cc(CNc2ccc(O)cc2)cc(Br)c1OCc1ccccc1,3% (active)
10,CC(=O)c1ccc(NC(=O)COc2ccccc2-c2nc(C)no2)cc1,95%
11,Cc1cc(C(F)(F)F)n2nc(-c3ccc(Br)cc3)cc2n1,66%
12,O=C1CC(c2nc(-c3ccccc3)no2)CN1c1ccccc1 (stereo unspecified),25% (active)
13,COc1ccccc1NC(=O)c1cc(S(=O)(=O)N(C)C2CCCCC2)ccc1F,85%
14,CCC(C)c1ccc2oc(-c3ccc(NC(=O)c4cc5ccccc5o4)cc3)nc2c1 (stereo unspecified),46% (active)
15,Cc1cccc(OC(C)C(=O)N2CCC(c3nc4ccccc4o3)CC2)c1C (stereo unspecified),75%
16,CC1=C(C(=O)Nc2ccccc2C)C(c2ccccn2)n2ncnc2N1 (stereo unspecified),94%
17,CCOC(=O)c1[nH]c2ccccc2c1NC(=O)c1ccccc1F,53%
18,CCOc1ccc(C(=O)Nc2cccc(NC(=O)c3ccc(C(C)(C)C)cc3)c2)cc1Br,81%
19,CCOc1ccc(-c2nn(CC(=O)NC3CCCCC3)c3c2cnc2ccc(C)cc23)cc1,107%
20,CCN1CCc2c(sc(-n3cccc3)c2C(C)NC(=O)Nc2ccc(Br)cc2)C1 (stereo unspecified),102%
21,CC(=O)N(Cc1ccccc1)Cc1cc2cc(C)ccc2n2nnnc12,77%
22,CC(C)c1ccc(NC(=O)c2cccc3c2C(=O)N(C2CCCCC2)C3)cc1,-10% (active)
23,COC(=O)c1ccc2c(=O)n(CCCCCC(=O)NCCc3ccccc3)c(=O)[nH]c2c1,79%

row,SMILES,survival
1,COc1cc(C(=O)Nc2sc(C(=O)N3CCOCC3)c(C)c2C#N)cc(OC)c1OC,84%
2,COc1cccc(NC(=O)N(Cc2cn(C)c3ccccc23)C2CCCCC2)c1,-12% (active)
3,COc1ccc(CN(C(=O)c2ccco2)c2ccccc2)cc1,96%
4,CCOc1ccc(Cn2c(CNS(=O)(=O)c3ccc([N+](=O)[O-])cc3)nc3cccnc32)cc1,94%
5,O=S(=O)(Nc1ccc(-c2ccc(N3CCCC3)nn2)cc1)c1ccc(Cl)cc1,102%
6,Cc1ccc(C)c(Nc2ncnc3c2cnn3-c2ccc(F)cc2)c1,-1% (active)
7,Cc1cccc(NC(=O)c2sc(-n3nc(C)c(CCC(C)C)c3C)nc2C)c1C,62%
8,Cn1c(SCC(=O)Nc2ccccc2F)nc2c([nH]c3ccccc32)c1=O,115%
9,CC(C)NS(=O)(=O)c1cccs1,65%
10,COc1ccc(/C=C(\C#N)C(=O)NCc2ccco2)cc1C,80%
11,O=C(NCc1ccccc1Br)C1CCCN(C(=O)N2CCOc3ccccc32)C1 (stereo unspecified),73%
12,Cc1ccc(CNS(=O)(=O)c2cc3c(cc2C)NC(=O)CO3)cc1,79%
13,CCn1c2c(c(=O)n3ncc(C(=O)Nc4ccc(OC(F)(F)F)cc4)c13)CN(Cc1ccc(OC)cc1)CC2,94%
14,CCOC(=O)C1CCCN(S(=O)(=O)c2ccc(Cl)cc2)C1 (stereo unspecified),95%
15,CCOc1ccc(C(=O)NCC(c2ccco2)S(=O)(=O)c2ccc(C)cc2)cc1 (stereo unspecified),88%
16,COc1ccc(CCNc2nc3c(c(=O)n(C)c(=O)n3C)n2Cc2ccccc2Cl)cc1OC,75%
17,Cc1ccc(-c2c(C(=O)N(C)Cc3ccccc3)oc(=O)c3ccccc23)cc1,24% (active)
18,CC(=O)c1ccccc1OCC(O)Cn1c(CO)nc2ccccc21 (stereo unspecified),59%
19,CC1Cc2ccccc2N1C(=O)c1cnsn1 (stereo unspecified),97%
20,CCOC(=O)CSc1nc2cc3c(cc2c(=O)n1CCCC(=O)NCc1ccc2c(c1)OCO2)OCO3,83%
21,COc1ccc(-c2nc3cc(C)ccn3c2NC(=O)c2cccc(F)c2)cc1,53% (active)
22,CCc1cccc(NC(=O)Cn2c(=O)n(-c3ccccc3C)c(=O)c3c2c2cc(C)ccc2n3C)c1,85%
